The source of these data is PubChem BioAssay (Tox21).

This experiment has as its target 5-hydroxytryptamine receptor 2A (Homo sapiens) (UniProt P28223). The experiment can be described thus: 5-hydroxytryptamine receptor 2A (HTR2A) small molecule antagonists, cell-based qHTS assay (AID 1963586). Note: nearly all actives have a fitted effect of over 45% in size. The following applies: HTR2A-CHO cells, DOI-induced calcium flux, fluorescence; series mostly up to 61.5 µM. Put shortly:
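CHO cells stably expressing human HTR2A were plated for 18 h at 37 C, then loaded with calcium dye for 1 h. Compounds were preincubated 5 min at room temperature before DOI (4 nM solution) was added. Kinetic fluorescence was read for 3 min.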

Structures are written as SMILES. Inconclusive results are not listed. A call without a number means that no potency is given here. Calls of active or inactive are those of the source. Calls come from the whole dose curve.
Potency is the fitted concentration of half-maximal effect.

5-hydroxytryptamine receptor 2A (Homo sapiens), sequence (P28223 whole entry, looked up): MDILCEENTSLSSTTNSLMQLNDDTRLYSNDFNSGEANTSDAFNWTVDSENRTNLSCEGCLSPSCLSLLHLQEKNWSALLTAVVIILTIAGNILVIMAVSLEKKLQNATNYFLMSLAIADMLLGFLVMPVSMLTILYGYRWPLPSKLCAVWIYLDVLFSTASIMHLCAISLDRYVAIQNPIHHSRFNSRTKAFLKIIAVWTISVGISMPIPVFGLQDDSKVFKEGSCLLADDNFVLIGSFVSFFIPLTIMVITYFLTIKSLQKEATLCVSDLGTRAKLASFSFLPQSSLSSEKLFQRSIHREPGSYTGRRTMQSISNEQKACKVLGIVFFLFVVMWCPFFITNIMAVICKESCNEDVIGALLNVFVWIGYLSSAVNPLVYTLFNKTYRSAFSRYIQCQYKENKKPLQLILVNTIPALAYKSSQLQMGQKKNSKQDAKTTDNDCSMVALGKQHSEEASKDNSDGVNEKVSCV

With `O=C(O)c1ccc(Cl)cc1Cl`, the Potency result was “inactive”. Take `Cc1cccc(C)c1NC(=O)c1ccc(N)cc1`: the Potency result was “inactive”. The same measure for `O=C1CCCCCCCCCCC(=O)OCCO1`: “inactive”. Turning to `Brc1c2ccccc2cc2ccccc12`, the Potency result was “inactive”. `Cn1cccc1`: the Potency result is “inactive”. The same measure for `COc1cccc(O)c1`: “inactive”; for `CCCCCCCCCCc1ccccc1`: “inactive”. Turning to `CNc1c2c(nn1C)CCCC2`, the Potency result was “inactive”. For `Cl[Si](Cl)(c1ccccc1)c1ccccc1`, the Potency entry is “inactive”. Take `CCCCC(=O)O[C@]1(C(=O)CO)[C@H](C)C[C@H]2[C@@H]3CCC4=CC(=O)C=C[C@]4(C)[C@@]3(F)[C@@H](O)C[C@@]21C`: the Potency entry is “inactive”. The same measure for `O=C1c2ccccc2C(=O)C1c1ccc(Br)cc1`: “inactive”. The same measure for `CC(=O)c1c(C)cc(C(C)(C)C)cc1C`: “inactive”. The same measure for `ONc1ccccc1`: “inactive”. As to `Cc1ccnc(N)c1`, the Potency entry is “inactive”.

Regarding `O=C1c2cccc(O)c2C(=O)c2c(O)cc(CO)cc21`, the Potency entry is “inactive”. The same measure for `O=Cc1c(Cl)cccc1Cl`: “inactive”; for `CSc1nc(NC2CC2)nc(NC(C)(C)C)n1`: “inactive”. The same measure for `CC1CCCCC1`: “inactive”; for `Clc1nnc(Cl)c2ccccc12`: “inactive”.

As for `CCN(CC)CCOC(=O)C(c1ccccc1)c1ccccc1`, the Potency is 7.29 µM (active).

For the compound `O=C(CCC1CCN(Cc2ccccc2)CC1)c1ccc2c(c1)NCCCC2`, the Potency was 2.59 µM (active).
